Assay results taken from ChEMBL document CHEMBL3988442, “University of Dundee, Small-Polar-MMV Screening Library” (2021).
For some of these results: Entries with a potency or affinity are not part of this list.

Legend:
Parameters in all cases: scale not given: direction of the effect not stated beside the values
[1] = biological target: Protein translocase subunit SecA (Escherichia coli (strain K12)) (UniProt P10408); assay: Assay to Identify E. coli SecA ATPase Inhibitors; format: functional; settings: 30 µM
[2] = biological target: T1, Ubiquitin-activating enzyme e1, putative (Leishmania donovani (strain BPK282A1)) (UniProt E9BSI1); assay: Leishmania donovani Ubiquitin Activating Enzyme (LdE1); format: functional; settings: 30 µM
T1 sequence (whole entry): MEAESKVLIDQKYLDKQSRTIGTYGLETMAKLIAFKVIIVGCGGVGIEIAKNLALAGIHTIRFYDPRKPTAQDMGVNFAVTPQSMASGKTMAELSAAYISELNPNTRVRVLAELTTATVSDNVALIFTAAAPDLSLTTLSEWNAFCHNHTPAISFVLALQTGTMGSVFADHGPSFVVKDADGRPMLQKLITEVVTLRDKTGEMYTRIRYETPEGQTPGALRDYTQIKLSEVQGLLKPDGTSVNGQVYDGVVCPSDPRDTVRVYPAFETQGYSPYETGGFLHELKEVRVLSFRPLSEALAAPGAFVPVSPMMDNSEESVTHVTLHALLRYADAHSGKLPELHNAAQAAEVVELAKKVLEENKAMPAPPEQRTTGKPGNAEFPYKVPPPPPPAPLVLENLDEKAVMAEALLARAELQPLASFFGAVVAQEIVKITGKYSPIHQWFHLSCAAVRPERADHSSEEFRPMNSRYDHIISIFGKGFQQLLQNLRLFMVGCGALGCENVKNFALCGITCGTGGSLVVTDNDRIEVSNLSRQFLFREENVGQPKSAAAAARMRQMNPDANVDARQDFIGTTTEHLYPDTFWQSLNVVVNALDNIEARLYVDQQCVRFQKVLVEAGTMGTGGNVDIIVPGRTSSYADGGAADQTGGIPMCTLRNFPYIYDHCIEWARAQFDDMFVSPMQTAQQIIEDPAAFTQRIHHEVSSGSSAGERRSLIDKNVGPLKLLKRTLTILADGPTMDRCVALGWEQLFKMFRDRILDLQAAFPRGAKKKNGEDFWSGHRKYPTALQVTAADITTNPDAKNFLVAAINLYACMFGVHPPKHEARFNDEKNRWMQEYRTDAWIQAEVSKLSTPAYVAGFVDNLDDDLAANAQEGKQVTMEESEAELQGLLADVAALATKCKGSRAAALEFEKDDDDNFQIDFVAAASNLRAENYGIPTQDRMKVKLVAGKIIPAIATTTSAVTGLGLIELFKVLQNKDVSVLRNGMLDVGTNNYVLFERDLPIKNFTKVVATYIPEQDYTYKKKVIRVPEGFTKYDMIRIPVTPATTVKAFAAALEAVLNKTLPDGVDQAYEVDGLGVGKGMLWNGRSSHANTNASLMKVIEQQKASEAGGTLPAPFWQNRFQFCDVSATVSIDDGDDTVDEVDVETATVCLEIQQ

[3] = biological target: T2, Aspartate--tRNA(Asp/Asn) ligase (Mycobacterium tuberculosis (strain ATCC 25618 / H37Rv)) (UniProt P9WFW3); assay: Assay for Asp RNA synthetase-1 from Mycobacterium tuberculosis; format: functional; settings: 30 µM; note: in the data most compounds retested in dose-response had high values
T2 sequence (whole entry): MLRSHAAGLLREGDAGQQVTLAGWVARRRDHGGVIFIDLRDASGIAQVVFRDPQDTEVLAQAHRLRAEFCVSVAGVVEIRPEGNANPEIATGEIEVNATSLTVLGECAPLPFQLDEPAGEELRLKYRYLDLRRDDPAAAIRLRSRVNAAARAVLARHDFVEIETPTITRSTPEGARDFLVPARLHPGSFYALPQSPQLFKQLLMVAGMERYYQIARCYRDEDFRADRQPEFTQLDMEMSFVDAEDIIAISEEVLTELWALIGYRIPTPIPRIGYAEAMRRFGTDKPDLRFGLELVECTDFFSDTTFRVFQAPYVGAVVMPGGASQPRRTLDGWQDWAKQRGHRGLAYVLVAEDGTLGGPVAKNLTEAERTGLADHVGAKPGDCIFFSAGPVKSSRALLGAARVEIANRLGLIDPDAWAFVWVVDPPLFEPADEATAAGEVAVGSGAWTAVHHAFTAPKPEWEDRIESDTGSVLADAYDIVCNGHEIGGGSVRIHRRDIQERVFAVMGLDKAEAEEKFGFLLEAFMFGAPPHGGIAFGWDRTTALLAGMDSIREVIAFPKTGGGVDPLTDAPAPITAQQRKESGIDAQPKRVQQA

[4] = biological target: Sialic acid-binding Ig-like lectin 9 (Homo sapiens) (UniProt Q9Y336); assay: Hs-Siglec9 ALPHAscreen SOP 20170721; settings: 10 µM
[5] = tested on: Trypanosoma cruzi; assay: Trypanosoma cruzi phosphomannomutase and mannose-1-phosphate guanylyltransferase assay; format: functional; settings: 10 µM
[6] = biological target: T3, Arginase-2, mitochondrial (Homo sapiens) (UniProt P78540); assay: in vitro enzyme assay to detect the production of urea directly proportional to the activity of Arginase II; format: functional; settings: 33.3 µM; note: in the data most compounds retested in dose-response had high values
T3 sequence (whole entry): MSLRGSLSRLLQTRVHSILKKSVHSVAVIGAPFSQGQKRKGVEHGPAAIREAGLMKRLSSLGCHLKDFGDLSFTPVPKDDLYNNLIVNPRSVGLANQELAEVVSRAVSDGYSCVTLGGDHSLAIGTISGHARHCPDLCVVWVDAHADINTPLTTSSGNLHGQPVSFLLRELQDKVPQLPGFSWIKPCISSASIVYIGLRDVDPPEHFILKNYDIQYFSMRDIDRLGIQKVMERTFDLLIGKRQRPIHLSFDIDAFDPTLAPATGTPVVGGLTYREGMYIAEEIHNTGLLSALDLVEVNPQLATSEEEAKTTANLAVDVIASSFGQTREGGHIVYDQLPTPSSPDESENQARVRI

[7] = biological target: T4, Proteasome subunit beta (Trypanosoma cruzi) (UniProt O96673); assay: Trypanosoma cruzi proteasome chymotrypsin-like activity (TcProtChymo) assay.; note: in the data most compounds retested in dose-response had high values; format: functional; settings: 9.37 µM
T4 sequence (whole entry): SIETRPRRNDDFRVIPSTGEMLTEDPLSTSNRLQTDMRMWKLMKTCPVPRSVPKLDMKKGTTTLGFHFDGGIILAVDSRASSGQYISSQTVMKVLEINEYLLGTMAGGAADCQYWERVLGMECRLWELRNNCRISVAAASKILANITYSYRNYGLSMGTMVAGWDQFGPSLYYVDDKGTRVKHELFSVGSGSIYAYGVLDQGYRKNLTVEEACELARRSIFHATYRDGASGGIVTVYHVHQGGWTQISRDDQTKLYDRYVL

[8] = species on record: Homo sapiens; assay: To identify inhibition of the IFN signalling (Jak-Stat) pathway via expression of an eGFP reporter gene under the control of an IFN-stimulated response element (ISRE) containing MxA promoter.; format: functional; settings: 30 µM
[9] = biological target: Shiga toxin 2 (Escherichia coli O157:H7) (UniProt P09385+P09386); assay: E. coli 0.157:H7 Shiga Toxin SOP - stx2 screening assay; format: functional; settings: 30 µM
[10] = biological target: T5, Tyrosyl-tRNA synthetase, putative (Trypanosoma cruzi (strain CL Brener)) (UniProt Q4DSP6); assay: Trypanosoma cruzi tyrosyl tRNA synthetase (TcYRS) _High Tyrosine SOP; format: functional; settings: 30 µM; note: in the data most compounds retested in dose-response had high values
T5 sequence (whole entry): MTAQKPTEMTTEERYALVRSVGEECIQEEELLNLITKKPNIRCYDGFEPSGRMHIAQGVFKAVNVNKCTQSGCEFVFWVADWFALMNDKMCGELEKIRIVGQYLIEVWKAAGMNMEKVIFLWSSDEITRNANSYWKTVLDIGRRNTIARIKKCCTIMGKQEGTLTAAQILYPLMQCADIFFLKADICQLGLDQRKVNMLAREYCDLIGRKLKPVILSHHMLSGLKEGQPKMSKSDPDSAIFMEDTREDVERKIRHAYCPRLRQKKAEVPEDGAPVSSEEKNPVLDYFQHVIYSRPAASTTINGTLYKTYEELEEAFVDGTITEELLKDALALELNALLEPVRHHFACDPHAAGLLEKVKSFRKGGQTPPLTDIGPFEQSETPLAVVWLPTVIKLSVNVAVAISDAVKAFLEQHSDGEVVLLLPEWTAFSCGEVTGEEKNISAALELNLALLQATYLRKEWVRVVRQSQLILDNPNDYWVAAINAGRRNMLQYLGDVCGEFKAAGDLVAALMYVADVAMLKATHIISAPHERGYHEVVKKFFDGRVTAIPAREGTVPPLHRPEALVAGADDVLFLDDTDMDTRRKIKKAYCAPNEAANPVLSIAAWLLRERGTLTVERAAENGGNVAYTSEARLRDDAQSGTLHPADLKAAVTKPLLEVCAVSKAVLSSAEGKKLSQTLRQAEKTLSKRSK

[11] = biological target: T5, Tyrosyl-tRNA synthetase, putative (Trypanosoma cruzi (strain CL Brener)); assay: Trypanosoma cruzi tyrosyl tRNA synthetase (TcYRS) SOP; format: functional; settings: 30 µM
[12] = biological target: Chromo domain-containing protein 1 (Saccharomyces cerevisiae (strain ATCC 204508 / S288c) (Baker's yeast)) (UniProt P32657); assay: ScCHD-1 Enzyme Inhibition Assay; format: functional; settings: 30 µM; note: in the data most compounds retested in dose-response had high values
Chromo domain-containing protein 1 (Saccharomyces cerevisiae (strain ATCC 204508 / S288c) (Baker's yeast)), sequence (P32657 whole entry, the tested form may be a part): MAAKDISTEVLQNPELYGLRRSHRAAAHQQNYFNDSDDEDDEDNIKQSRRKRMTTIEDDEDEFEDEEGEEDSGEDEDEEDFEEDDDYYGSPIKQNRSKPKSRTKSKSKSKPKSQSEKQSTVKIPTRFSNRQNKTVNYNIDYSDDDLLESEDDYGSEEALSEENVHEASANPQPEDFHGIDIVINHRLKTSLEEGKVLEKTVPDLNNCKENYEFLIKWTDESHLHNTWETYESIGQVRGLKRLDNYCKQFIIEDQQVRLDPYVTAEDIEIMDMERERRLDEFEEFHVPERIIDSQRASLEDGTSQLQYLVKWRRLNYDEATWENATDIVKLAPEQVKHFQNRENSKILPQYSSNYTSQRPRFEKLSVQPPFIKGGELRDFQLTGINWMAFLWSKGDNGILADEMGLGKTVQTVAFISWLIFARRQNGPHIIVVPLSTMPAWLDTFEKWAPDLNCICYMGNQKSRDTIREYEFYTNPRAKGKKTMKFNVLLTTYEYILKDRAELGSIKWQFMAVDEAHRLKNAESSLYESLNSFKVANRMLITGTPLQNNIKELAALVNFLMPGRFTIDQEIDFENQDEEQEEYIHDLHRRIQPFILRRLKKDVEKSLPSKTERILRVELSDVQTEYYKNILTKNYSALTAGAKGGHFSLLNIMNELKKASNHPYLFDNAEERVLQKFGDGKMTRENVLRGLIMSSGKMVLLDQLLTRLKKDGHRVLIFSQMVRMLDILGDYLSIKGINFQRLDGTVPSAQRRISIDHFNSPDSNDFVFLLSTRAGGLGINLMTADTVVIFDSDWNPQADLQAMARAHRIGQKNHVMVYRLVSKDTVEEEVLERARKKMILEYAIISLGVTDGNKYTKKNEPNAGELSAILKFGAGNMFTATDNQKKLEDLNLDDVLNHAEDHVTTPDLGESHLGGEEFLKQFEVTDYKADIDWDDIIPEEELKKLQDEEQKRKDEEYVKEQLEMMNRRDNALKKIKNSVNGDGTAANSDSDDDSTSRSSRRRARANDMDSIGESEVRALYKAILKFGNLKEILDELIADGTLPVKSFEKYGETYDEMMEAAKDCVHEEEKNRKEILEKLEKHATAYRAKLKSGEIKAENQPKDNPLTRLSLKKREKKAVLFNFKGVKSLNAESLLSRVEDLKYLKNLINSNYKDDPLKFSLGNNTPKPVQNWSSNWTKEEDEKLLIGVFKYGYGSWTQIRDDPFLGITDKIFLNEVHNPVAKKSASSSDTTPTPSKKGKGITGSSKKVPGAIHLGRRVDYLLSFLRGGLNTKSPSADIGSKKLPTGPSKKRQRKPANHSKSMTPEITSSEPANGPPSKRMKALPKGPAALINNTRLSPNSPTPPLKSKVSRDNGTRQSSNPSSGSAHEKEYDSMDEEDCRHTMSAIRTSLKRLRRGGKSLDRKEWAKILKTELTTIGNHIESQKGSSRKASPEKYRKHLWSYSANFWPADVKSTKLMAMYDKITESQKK

Protein translocase subunit SecA (Escherichia coli (strain K12)), sequence (P10408 whole entry): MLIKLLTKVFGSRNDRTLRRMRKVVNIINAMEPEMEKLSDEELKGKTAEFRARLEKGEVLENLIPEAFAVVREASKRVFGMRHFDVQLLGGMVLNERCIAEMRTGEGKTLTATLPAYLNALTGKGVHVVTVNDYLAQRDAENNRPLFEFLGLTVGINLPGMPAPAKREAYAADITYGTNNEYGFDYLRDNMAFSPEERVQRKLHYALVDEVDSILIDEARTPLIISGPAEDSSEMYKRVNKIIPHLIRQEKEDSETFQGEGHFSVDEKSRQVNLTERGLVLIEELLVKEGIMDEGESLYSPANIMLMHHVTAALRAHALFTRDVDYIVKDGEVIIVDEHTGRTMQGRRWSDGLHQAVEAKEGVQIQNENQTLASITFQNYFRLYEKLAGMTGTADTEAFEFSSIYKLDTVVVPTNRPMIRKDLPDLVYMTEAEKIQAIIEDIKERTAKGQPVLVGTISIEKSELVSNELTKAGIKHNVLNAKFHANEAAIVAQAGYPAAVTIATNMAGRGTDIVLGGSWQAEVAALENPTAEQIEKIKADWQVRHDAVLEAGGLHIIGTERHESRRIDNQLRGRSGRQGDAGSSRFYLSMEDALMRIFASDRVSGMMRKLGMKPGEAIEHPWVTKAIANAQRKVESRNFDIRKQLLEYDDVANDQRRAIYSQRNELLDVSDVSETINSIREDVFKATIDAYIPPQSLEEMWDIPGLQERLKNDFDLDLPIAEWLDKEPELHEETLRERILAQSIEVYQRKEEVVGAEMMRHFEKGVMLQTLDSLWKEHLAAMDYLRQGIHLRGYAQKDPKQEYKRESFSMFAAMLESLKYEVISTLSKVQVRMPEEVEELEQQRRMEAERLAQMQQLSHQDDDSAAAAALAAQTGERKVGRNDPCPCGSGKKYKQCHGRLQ
Sialic acid-binding Ig-like lectin 9 (Homo sapiens), sequence (Q9Y336 whole entry): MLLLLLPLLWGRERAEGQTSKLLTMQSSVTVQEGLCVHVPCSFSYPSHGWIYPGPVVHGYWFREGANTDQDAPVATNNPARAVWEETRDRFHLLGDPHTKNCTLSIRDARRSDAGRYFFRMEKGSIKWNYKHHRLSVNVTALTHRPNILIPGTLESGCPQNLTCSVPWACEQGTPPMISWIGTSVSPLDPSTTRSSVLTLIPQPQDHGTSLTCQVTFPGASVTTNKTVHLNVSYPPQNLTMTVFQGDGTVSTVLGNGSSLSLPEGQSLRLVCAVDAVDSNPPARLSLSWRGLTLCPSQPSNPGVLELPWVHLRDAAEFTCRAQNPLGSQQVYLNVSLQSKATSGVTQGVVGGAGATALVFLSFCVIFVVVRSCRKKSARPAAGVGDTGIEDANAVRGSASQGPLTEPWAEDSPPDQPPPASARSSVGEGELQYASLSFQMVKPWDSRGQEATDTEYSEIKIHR

Row | SMILES | Percent Effect [1] [%] | Percent Effect [2] [%] | Percent Effect [3] [%] | Percent Effect [4] [%] | Percent Effect [5] [%] | Percent Effect [6] [%] | Percent Effect [7] [%] | Percent Effect [8] [%] | Percent Effect [9] [%] | Percent Effect [10] [%] | Percent Effect [11] [%] | Percent Effect [12] [%]
1 | C[C@@H]1CN(Cc2ccsc2)C[C@]12CCN(Cc1cccnc1)C2=O | -4.41 | 1.3 | -1.62 | 1.42 | -1.69 | 1.37 | -4.03 | 25.2 | -6.36 | 0 | -10 | -0.115
2 | Cc1ccc(N2CCCC(N(C)Cc3cc(C)no3)C2)nn1 (stereo not given) |  |  | -1.94 |  |  |  |  |  |  |  |  | 
3 | C[C@H]1C(=O)NC[C@H]2CN(Cc3ccccc3)C[C@H]21 | -1.35 | -1.3 | 0.819 | -0.437 | 1.5 | -0.457 | -1.12 | 13.9 | 5.59 | 4.83 | 0 | 0.883
4 | O=C(Nc1cccnc1)[C@@H]1C[C@H]2OCC[C@H]2N(Cc2ccsc2)C1 | -6.23 | 9.09 | -1.88 | 6.98 | 0.487 | -0.81 | 13.7 | 0.767 | -6.35 | 4.74 | 10.3 | -2.28
5 | c1ccc(N2CCCC3(CCN(Cc4cccs4)C3)C2)nc1 (stereo not given) | -7.4 | 16.9 | -1.46 | -2.35 | -2.81 | -0.913 | 10.4 | 17.3 | 5.58 | 1.93 | -2.5 | -9.64
6 | CCC(O)CN1CCN(C(=O)Cc2cc(Cl)ccc2OC)CC1 (stereo not given) | 1.11 | 13 | -1.9 | 12.1 | -1.31 | -3.89 | 4.04 | 13.4 | -9.78 | 4.9 | 21.2 | -7
7 | c1ccc(CN2CCC3(CC2)CCN(Cc2cccs2)C3)nc1 | -3.68 | 11.7 | 1.23 | -8.25 | -1.31 | -0.457 | 6.61 | -11.1 | -13.1 | 8.7 | -12.5 | -12
8 | O=C1C[C@H]2[C@H](CCN2Cc2ccccn2)N1CC1CC1 | -3.35 | 11.7 | 1.05 | -4.27 | -5.25 | 5.02 | 12.4 | 12.4 | -21.2 | 6.76 | 2.5 | -6.54
